In the library only some 3.3% were active in any assay of this set; here they are far more common.
PI4K2A block: qHTS for small molecular inhibitors of PI4K2A; AID 1346378, 2018; activity change, negative = inhibition, % at 76.9 µM; purified PI4K2A, ADP-Glo luminescence, 1 h; stronger effect = lower value; 0.13% of 420,000 active; in the data active means activity change below about -50%; inconclusive means mostly about -30% to -49%
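In this quantitative HTS, ADP production by PI4K2A was quantified luminescently after 1 h at ambient temperature; 100 microM adenosine served as plate-quality control.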
PI5P4Ka inh: qHTS for Inhibitors of phosphatidylinositol 5-phosphate 4-kinase (PI5P4K); PI5P4Kalpha enzyme, ADP-Glo luminescence, 60 min; stronger effect = lower value; max response, %; 1.2% of 330,000 active; AID 652105, 2013; active means max response of -50% or lower; inconclusive means between -30% and -50%; inactive means -30% or higher; further: value at the top dose of about 77 µM
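Single end-point luminescence (ADP-Glo) quantified ADP from PI5P4Kalpha turnover; ATP 5 microM final, 1 h at RT, 0.1% CHAPS and 0.28 mM EGTA in HEPES pH 7.4.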
DRD3 agonist: qHTS of D3 Dopamine Receptor Agonist: qHTS. 0.58% of 410,000 active. max activation, %. AID 652048, 2013. D(3) dopamine receptor (Homo sapiens), P35462. D3R DiscoveRx beta-arrestin cells, luminescence, 90 min; in the data active means max activation above about 30%
Target sequence (P35462 whole entry, looked up): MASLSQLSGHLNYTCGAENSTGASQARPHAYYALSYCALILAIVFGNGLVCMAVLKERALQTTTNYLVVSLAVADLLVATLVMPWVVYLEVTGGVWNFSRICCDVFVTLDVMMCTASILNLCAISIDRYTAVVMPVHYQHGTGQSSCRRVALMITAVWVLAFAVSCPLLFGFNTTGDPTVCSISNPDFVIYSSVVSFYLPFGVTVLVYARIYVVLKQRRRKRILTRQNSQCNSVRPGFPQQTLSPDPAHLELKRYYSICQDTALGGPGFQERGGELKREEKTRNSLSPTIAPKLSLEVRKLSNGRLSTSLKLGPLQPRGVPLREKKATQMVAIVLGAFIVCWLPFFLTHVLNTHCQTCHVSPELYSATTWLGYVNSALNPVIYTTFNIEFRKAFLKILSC
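Agonist-mode cell screen: cells plated at 1500/well and incubated overnight at 37 °C, then exposed to library compounds for 90 min at 37 °C. Detection reagent was added for 30–60 min at room temperature, and luminescence was read.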
LDHA block: qHTS assay for inhibitors of human lactate dehydrogenase. purified LDHA, NADH/diaphorase-resazurin fluorescence; stronger effect = lower value. activity change, % (values are at about 110 or 230 µM). 0.15% of 480,000 active; in the data active means activity change below about -30%; inconclusive means mostly about -25% to -30%
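Resorufin fluorescence (ex540/em590), read at 0 and 20 min after diaphorase/resazurin addition, reports the NADH left after a 5 min room-temperature reaction of 2 nM human LDH5 with 0.06 mM NADH and 0.2 mM pyruvate.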
D3 antag: qHTS of D3 Dopamine Receptor Antagonist: qHTS | AID 652054, 2013 | D3R cells, DiscoveRx beta-arrestin luminescence, antagonist mode; stronger effect = lower value | 2.5% of 360,000 active | max response, negative = inhibition, % | D(3) dopamine receptor (Homo sapiens), P35462; in the data active means max response below about -50%; inconclusive means no clear call, values can overlap the other calls
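Cells plated overnight at 1500 cells/well, then exposed to library compounds with dopamine controls for 90 minutes at 37 degrees C. DiscoveRx reagent added for 30–60 minutes at room temperature; luminescence read, quantitative HTS format.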
A number is an active result; – = inactive; ? = inconclusive; · = no result given.

SMILES | PI4K2A block | PI5P4Ka inh | DRD3 agonist | LDHA block | D3 antag
CCC(CO)NC(=O)C1C=C2c3cccc4[nH]cc(c34)CC2N(C)C1 (configuration not stated) | – | – | – | – | -56.7
O=C1NCN(c2ccccc2)C12CCN(C(c1cccc3ccccc13)c1nnnn1C1CCCCC1)CC2 (configuration not stated) | – | – | – | – | -70.1
CCn1c(C)c(C(=O)NCc2cccnc2)c2cc(OC)ccc21 | · | · | · | – | ·
Brc1ccc(-c2ccc(CNC3CN4CCC3CC4)o2)cc1 (configuration not stated) | · | · | · | – | ·
O=C1NC(=O)C(=Cc2cc(Cl)ccc2OCc2ccc(C(=O)O)cc2)C(=O)N1 | – | -71.1 | – | -89.9 | –
CC[N+](C)(CC)CCCOC(=O)C(O)(c1ccccc1)C1CCCCC1 (configuration not stated) | – | ? | – | -82.5 | –
Cc1ccc(CN2CCN(Cc3ccccc3)CC2)cc1 | – | – | – | – | ?
CN1CCC(N(C)c2ncnc3scc(-c4ccc(Br)cc4)c23)CC1 | · | · | · | – | ·
COC(=O)C1=C(c2cccc(OCc3ccccc3)c2)C[C@@H]2CC[C@H]1N2C(=O)NCc1ccc(OC)cc1 | – | – | – | – | -67.7
COC(=O)C1CN(C#N)N(c2ccc(Cl)cc2)C12c1ccccc1-c1ccccc12 (configuration not stated) | – | – | – | – | -76.3
Cc1cccc(OCC(=O)N2CCN(Cc3cccnc3)CC2)c1 | – | – | – | -33.4 | –
Cc1nn(-c2ccc(F)cc2)c2c1C(c1cccnc1)SCC(=O)N2 (configuration not stated) | · | · | · | – | ·
O=C(CCN1CC=C(c2ccccc2)CC1)NCc1ccccc1 | – | – | – | – | -69.2
Cc1ccc(S(=O)(=O)N2Cc3ccccc3-n3nncc3C2)cc1 | – | – | – | – | –
C=C1C(C)C2C(Cc3ccccc3)NC(=O)C23C(OC(C)=O)C=CC(C)(O)CC(C)CC=CC3C1O (configuration not stated) | – | – | – | – | –
C[C@]12CC[C@H](OS(=O)(=O)O)CC1=CC[C@@H]1[C@@H]2CC[C@]2(C)C(=O)CC[C@@H]12 | – | – | – | – | –
Cc1n[nH]c(C)c1[Se]c1c(C)n[nH]c1C | · | · | · | – | ·
C/C(=N\NC(=O)c1ccccc1O)c1c(O)n(C2CCCCC2)c(=O)[nH]c1=O | – | – | – | – | ?
CN1CCN(CCOC2c3ccccc3CSc3ccc(Cl)cc32)CC1 (configuration not stated) | – | – | – | – | -90.0
NC(=O)c1cn(C2OC(CO)C(O)C2O)c2ncnc(N)c12 (configuration not stated) | – | – | – | – | –
CN1CCN(c2ccc(C#N)cc2)CC1 | · | · | · | – | ·
C=CCn1c(O)c(/C=N/NC(=O)c2ccncc2)c(=O)[nH]c1=O | – | -50.4 | – | – | –
CSc1ccc(CN2CCN(C(=O)Cc3ccccc3)CC2)cc1 | – | – | – | – | –
Cc1nn(-c2ncnc3nc[nH]c23)c2c1C(c1ccc(Cl)cc1Cl)SCC(=O)N2 (configuration not stated) | · | · | · | – | ·
O=[N+]([O-])c1ccccc1CN1CC=C(c2ccc(F)cc2)CC1 | – | – | – | – | -68.2
SMILES | PI4K2A block | PI5P4Ka inh | DRD3 agonist | LDHA block | D3 antag
Cc1ccccc1CN1CCCN(Cc2ccc(Cl)cc2)S1(=O)=O | – | – | – | – | ?
O=C(CN1C(=O)CN=C(c2ccccc2)c2ccccc21)NCc1ccco1 | – | – | – | – | -60.7
CCCNC(=O)NC(=O)COC(=O)c1cn(C)c2ccccc12 | · | · | · | – | ·
CCCOc1ccc(CCN)cc1 | · | · | · | – | ·
C=CCN1CCN(C(=O)Cc2ccccc2)CC1 | · | · | · | – | ·
Oc1ccc2ccccc2c1CN1CC=C(c2ccccc2)CC1 | – | – | – | – | ?
Cc1[nH]c2ccccc2c1C(=O)CN1CC=C(c2ccccc2)CC1 | – | – | – | – | ?
CC(=O)[C@H]1CC[C@H]2[C@@H]3CC[C@H]4C[C@H](O)CC[C@]4(C)[C@H]3C(=O)C[C@]12C | – | – | – | – | –
O=[N+]([O-])c1cccc(CN2CCN(Cc3ccc(Cl)cc3)CC2)c1 | – | – | – | – | -79.1
COC(=O)C1=C(C(=O)OC)SC2(S1)C(C(=O)OC)=C(C(=O)OC)Sc1c2ssc1=O | – | ? | – | – | -95.6
CC1CCN(C(CC(=O)c2ccccc2)C(=O)c2ccccc2)CC1 (configuration not stated) | – | ? | – | – | -79.0

From PubChem BioAssay
